Measurements taken from the supplement of paper PMC10037445.
Whole data set: some 2,900 compounds, median “NF-kB SEAP reporter activity, fold change vs agonist alone” near 0.99, cut for the highest 2% near 2.6. For the sample, the highest values were picked, then their nearest neighbours and some compounds at random.

Assays:
[1] = test system: RAW-Dual; test: NF-kB SEAP reporter activity, fold change vs agonist alone; cytotoxicity flag (confluency mask): not cytotoxic; higher = enhanced NF-kB activity
Method in brief: (§1)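 After 50 nL of library stock was delivered by pin tool to RAW-Dual macrophages (50,000 cells/well, DMEM, 384-well plates), a PRR agonist was added 1 h later and the plates were kept at 37 °C, 5% CO2. Twenty hours later, IRF was read from supernatant by QuantiLuc luminescence and NF-κB by QuantiBlue absorbance at 620 nm. Reporter activity is stated as fold change over agonist-alone wells. Wells with IncuCyte confluency under 70% of agonist controls in both mask sets were counted as cytotoxic.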

[2] = test system: RAW-Dual; test: NF-kB SEAP reporter activity, fold change vs agonist alone; higher = enhanced NF-kB activity; conditions: library stock concentration (final ~1000-fold dilution): 10 mM, cytotoxicity flag (confluency mask): not cytotoxic
Method in brief: as §1

[3] = agonist: ODN 1826 (TLR9) 0.5 ug/mL
[4] = agonist: Pam2CSK4 (TLR2/6) 0.1 ug/mL
[5] = agonist: Pam3CSK4 (TLR2/1) 0.1 ug/mL

Structure (SMILES) | NF-kB SEAP reporter activity ([1]; agonist: LPS (TLR4) 0.1 ug/mL) | NF-kB SEAP reporter activity [1, 3] | NF-kB SEAP reporter activity [1, 4] | NF-kB SEAP reporter activity [1, 5] | NF-kB SEAP reporter activity ([2]; agonist: Imiquimod (TLR7) […]) | NF-kB SEAP reporter activity ([2]; agonist: MPLA (TLR4) […])
Cn1ncc(Cl)c1-c1cc(C(=O)NC(CN)Cc2ccc(F)c(F)c2)oc1Cl (stereo unspecified) (library stock concentration (final ~1000-fold dilution): 10 mM) | 1.03 | 2.35 | 1.07 | 1.44 | – | –
Cn1ncc(Cl)c1-c1cc(C(=O)NC(CN)Cc2ccc(F)c(F)c2)oc1Cl (stereo unspecified) | – | – | – | – | 1.61 | 1.61
CCOC(=O)C(CCc1ccccc1)NC(C)C(=O)N1Cc2ccccc2CC1C(=O)O.Cl (stereo unspecified) (library stock concentration (final ~1000-fold dilution): 10 mM) | 0.94 | 1.07 | 1.26 | 1.05 | – | –
CCOC(=O)C(CCc1ccccc1)NC(C)C(=O)N1Cc2ccccc2CC1C(=O)O.Cl (stereo unspecified) | – | – | – | – | 1.02 | 1.03
CC(Nc1ncnc(N)c1C#N)c1cc2cccc(-c3ccc(=O)n(C)c3)c2c(=O)n1C(C)C (stereo unspecified) (library stock concentration (final ~1000-fold dilution): 10 mM) | 4.83 | 0.722 | 1.22 | 3.02 | – | –
CC(NC(=O)c1c(N)nn2cccnc12)c1cc2cccc(C#Cc3cnn(C)c3)c2c(=O)n1-c1ccccc1 (stereo unspecified) (library stock concentration (final ~1000-fold dilution): 10 mM) | 2.34 | 1.3 | 0.628 | 0.931 | – | –
CC(Nc1ncnc2[nH]cnc12)c1cc2cccc(Cl)c2c(=O)n1-c1ccccc1 (stereo unspecified) | – | – | – | – | 0.473 | 0.709
CC(NC(=O)c1c(N)nn2cccnc12)c1cc2cccc(C#Cc3cnn(C)c3)c2c(=O)n1-c1ccccc1 (stereo unspecified) | – | – | – | – | 1.18 | 1.44
CC(Nc1ncnc2[nH]cnc12)c1cc2cccc(Cl)c2c(=O)n1-c1ccccc1 (stereo unspecified) (library stock concentration (final ~1000-fold dilution): 10 mM) | 0.744 | 0.653 | 0.665 | 0.549 | – | –
CC(Nc1ncnc(N)c1C#N)c1cc2cccc(-c3ccc(=O)n(C)c3)c2c(=O)n1C(C)C (stereo unspecified) | – | – | – | – | 1.22 | 2.8
Cc1cccc(C)c1OCC(=O)NC(Cc1ccccc1)C(O)CC(Cc1ccccc1)NC(=O)C(C(C)C)N1CCCNC1=O (stereo unspecified) | – | – | – | – | 1.63 | 2.06
Cc1cccc(C)c1OCC(=O)NC(Cc1ccccc1)C(O)CC(Cc1ccccc1)NC(=O)C(C(C)C)N1CCCNC1=O (stereo unspecified) (library stock concentration (final ~1000-fold dilution): 10 mM) | 1.37 | 2.09 | 0.396 | 1.03 | – | –
Cc1ccc(S(=O)(=O)O)cc1.NC(=O)c1cccc2cn(-c3ccc(C4CCCNC4)cc3)nc12 (stereo unspecified) (library stock concentration (final ~1000-fold dilution): 10 mM) | 1.04 | 0.181 | 1.41 | 1.1 | – | –
Cc1ccc(S(=O)(=O)O)cc1.NC(=O)c1cccc2cn(-c3ccc(C4CCCNC4)cc3)nc12 (stereo unspecified) | – | – | – | – | 0.663 | 1.04
Cc1nc2ccc(CN(C)c3ccc(C(=O)NC(CCC(=O)O)C(=O)O)s3)cc2c(=O)[nH]1 (stereo unspecified) (library stock concentration (final ~1000-fold dilution): 10 mM) | 1.56 | 1.93 | 1.31 | 1.7 | – | –
Cc1nc2ccc(CN(C)c3ccc(C(=O)NC(CCC(=O)O)C(=O)O)s3)cc2c(=O)[nH]1 (stereo unspecified) | – | – | – | – | 1.78 | 1.45

Structure (SMILES) | NF-kB SEAP reporter activity ([1]; agonist: LPS (TLR4) 0.1 ug/mL) | NF-kB SEAP reporter activity [1, 3] | NF-kB SEAP reporter activity [1, 4] | NF-kB SEAP reporter activity [1, 5] | NF-kB SEAP reporter activity ([2]; agonist: Imiquimod (TLR7) […]) | NF-kB SEAP reporter activity ([2]; agonist: MPLA (TLR4) […])
CNc1ccc([N+](=O)[O-])cc1-n1cnc(-c2ccc(C(F)(F)F)cc2)c1 | – | – | – | – | 1.24 | 2.01
CNc1ccc([N+](=O)[O-])cc1-n1cnc(-c2ccc(C(F)(F)F)cc2)c1 (library stock concentration (final ~1000-fold dilution): 10 mM) | 4.5 | 1.91 | 0.926 | 1.08 | – | –
O=C(Cc1ccccc1)Nc1nnc(NC2CCN(c3nnc(NC(=O)Cc4ccccc4)s3)CC2)s1 | – | – | – | – | 0.998 | 1.26
O=C(Cc1ccccc1)Nc1nnc(NC2CCN(c3nnc(NC(=O)Cc4ccccc4)s3)CC2)s1 (library stock concentration (final ~1000-fold dilution): 10 mM) | 1.41 | 0.773 | 0.514 | 0.64 | – | –
COc1ccc(C2CC(=O)c3c(O)cc(O)cc3O2)cc1O (stereo unspecified) (library stock concentration (final ~1000-fold dilution): 10 mM) | 1.12 | 1.2 | 1.26 | 1.33 | – | –
COc1ccc(C2CC(=O)c3c(O)cc(O)cc3O2)cc1O (stereo unspecified) | – | – | – | – | 1.28 | 1.11
O=C(O)CCN1C(=O)/C(=C2/C(=O)Nc3ccc(Cl)cc32)SC1=S (library stock concentration (final ~1000-fold dilution): 10 mM) | 1.86 | 0.841 | 1.4 | 1.57 | – | –
O=C(O)CCN1C(=O)/C(=C2/C(=O)Nc3ccc(Cl)cc32)SC1=S | – | – | – | – | 0.954 | 1.18
COc1cc2c(OC3OC(CO)C4OC(C)(C)OC4C3O)c3c(c(-c4ccc5c(c4)OCO5)c2cc1OC)C(=O)OC3 (stereo unspecified) | – | – | – | – | 0.364 | 2.28
COc1cc(-c2oc3cc(O)cc(O)c3c(=O)c2OC2OC(CO)C(O)C(O)C2OC2OC(C)C(O)C(O)C2O)ccc1O (stereo unspecified) (library stock concentration (final ~1000-fold dilution): 10 mM) | 1.2 | 0.987 | 1.01 | 0.949 | – | –
COc1cc(-c2oc3cc(O)cc(O)c3c(=O)c2OC2OC(CO)C(O)C(O)C2OC2OC(C)C(O)C(O)C2O)ccc1O (stereo unspecified) | – | – | – | – | 0.928 | 1.05
COc1cc(/C=C/CO)cc(OC)c1OC1OC(CO)C(O)C(O)C1O (stereo unspecified) (library stock concentration (final ~1000-fold dilution): 10 mM) | 1.08 | 1.01 | 1.11 | 1.15 | – | –
COc1cc(/C=C/CO)cc(OC)c1OC1OC(CO)C(O)C(O)C1O (stereo unspecified) | – | – | – | – | 1.03 | 1.08
COc1cc2c(OC3OC(CO)C4OC(C)(C)OC4C3O)c3c(c(-c4ccc5c(c4)OCO5)c2cc1OC)C(=O)OC3 (stereo unspecified) (library stock concentration (final ~1000-fold dilution): 10 mM) | 2.9 | 0.644 | 1.95 | 3.92 | – | –
CC(NC(CCc1ccccc1)C(=O)O)C(=O)N1CCCC1C(=O)O.O.O (stereo unspecified) | – | – | – | – | 0.942 | 1.12
CC(NC(CCc1ccccc1)C(=O)O)C(=O)N1CCCC1C(=O)O.O.O (stereo unspecified) (library stock concentration (final ~1000-fold dilution): 10 mM) | 0.977 | 1.07 | 1.14 | 1.09 | – | –
